Laboratory results published in the supplement of paper PMC11417369.
± gives the standard deviation of the averaged measurements. In all, about 25,000 sequences were measured (“ln(normalized median fluorescence intensity)”: median about 8.6, highest 2% from about 10 on). The full list was thinned out, with the highest values kept by preference.

tested on: PfAP2-EXP AP2 domain (GST-tagged); assay: gcPBM binding intensity (ln(normalized median fluorescence intensity)); higher = stronger DNA binding
In short: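 After 1 h on an Agilent 4 × 180k array of primer-extended double-stranded 36-bp intergenic genomic probes and negative controls, bound GST-tagged P. falciparum DNA-binding domains were detected with Alexa488 anti-GST antibody and scanned at 488 nm. The domains had been expressed in E. coli, and binding took place in 1× PBS with 1% milk, 0.2 mg/ml BSA, 0.5% salmon testes DNA and 0.03% Triton X-100. Binding intensity is the highest Masliner-normalised natural-log median intensity across replicate spots of either probe orientation.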

Sequence	gcPBM binding intensity (ln)
CACAAAAAGAAACACACACACATATATATATATATA [CACACA_site999]	10.2 ± 0.22
TATATATATATATATACATGCATATATATAATATAT [TGCATGCA_site763]	10.1 ± 0.52
TGCAAATTTAACAAAAAAAAAAAAAAAAAAAAAAAA [GTGCAC_negctrl_site64]	7.88 ± 0.45
AATGGTAATCCACATACACACACACCGACACATATA [CACACA_site8876]	8.72 ± 0.49
CATATATAGATATATACACACATACATACATACATA [CACACA_site7748]	8.55 ± 0.38
ATATTTATGAAGTTCACACATATATATATATATATA [CACACA_site5954]	10.3 ± 0.52
TCCTTATAAAAATACACACAAACTTTAATTAAAACA [CACACA_site3730]	8.45 ± 0.58
CTCATCCTTACATACACACACATATATTTATTTATA [CACACA_site6202]	8.99 ± 0.39
CCTATAATAAATAATACACACATATTGTAAATATAT [CACACA_site7496]	8.46 ± 0.53
ATATATTTATATTTGTGTACATATTTATTATATTTA [XGTACX_site404]	8.46 ± 0.28
AAGTACCATATAGGCACACATATATATATATATATA [CACACA_site3282]	10.2 ± 0.34
TAAAATATTGTTATTACATGCAACCTTATGAAAAAT [TGCATGCA_site706]	8.94 ± 0.17
TAAAATTTAAGTTATACACACTTAAGTAACATCATC [CACACA_site6395]	8.72 ± 0.37
TATATATATATATATAGTACACATATCACATAAATG [XGTACX_site6379]	10.2 ± 0.23
TAGTACACACAAAATACATGCGGGGTTTAATATTTA [TGCATGCA_site576]	8.78 ± 0.45
ATATATATATTTGTATGTACATATATATATTCGTAT [XGTACX_site1640]	9.23 ± 0.29
AAAAAAAAAAAAAAAAATATATTTATGAAATAAAAA [TGCATGCA_negctrl_site262]	8.405 ± 0.078
TATATATATATATACACACACACACCCATATATATA [CACACA_site2538]	10.2 ± 0.24
TGCTTATCCATTTCTACACACAAAAAAAAAAAAAAA [CACACA_site37]	8.28 ± 0.28
TCTGGATTGGATTACAAGAAAATAAAATATAAAATA [CACACA_negctrl_site122]	8.38 ± 0.4
TTGCATTGATCAAACATACACACATGGTTAATAAAA [CACACA_site2084]	8.64 ± 0.47
TATATATATATTTATACACACACATATATTTATATA [CACACA_site8054]	9.47 ± 0.071
GTACAAAAAAAAATAAAATACATATATATATATATA [GTGCAC_negctrl_site364]	10.1 ± 0.41
